Outcome and AC50 data for three compounds are collected here from PubChem BioAssay (EPA / NIEHS).

Experiment [1] can be described thus: ATG_PBREM_CIS: Attagene CIS-FACTORIAL HepG2 Assay for human Phenobarbital-responsive Enhancer Module (PBREM) (AID 2282955). The note with it: HepG2 PBREM cis-reporter, Attagene multiplexed transcription; actives raise or lower the signal. The method, boiled down: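 HepG2 cells transiently transfected with multiple cis-regulated reporter units measure endogenous transcription factor activity; 24 h compound exposure. Reporter mRNA quantified by RT-PCR, fluorescent labelling, HpaI digestion and capillary electrophoresis; bidirectional fit versus DMSO.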

The target in experiment [2] is Paired box protein Pax-6 (Homo sapiens) (UniProt P26367). Nature of the experiment: ATG_Pax6_CIS: Attagene CIS-FACTORIAL HepG2 Assay for human Paired Box 6 (PAX6) (AID 2282956). The conditions noted are these: HepG2 CIS-FACTORIAL PAX6 reporter transcription, RNA readout; actives raise or lower the signal. In short, it runs like this:
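Multiplexed cis-reporter HepG2 system; 24 h treatment; reporter mRNA read by RT-PCR/CE fluorescence; bidirectional fit vs DMSO.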

Experiment [3] in a line: ATG_PXRE_CIS: Attagene CIS-FACTORIAL HepG2 Assay for human Pregnane X Receptor Element (PXRE) (AID 2282957). The conditions noted are these: HepG2 Attagene CIS-FACTORIAL PXRE reporter, mRNA; actives raise or lower the signal. The method, boiled down: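 HepG2 cells transiently transfected with cis-element-driven multiplexed reporter units; after 24 h chemical exposure, reporter mRNA measured by RT-PCR, 6-FAM labelling, HpaI digestion and capillary electrophoresis. Bidirectional fitting relative to DMSO.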

A short description of experiment [4]: ATG_PPRE_CIS: Attagene CIS-FACTORIAL HepG2 Assay for human Peroxisome Proliferator-activated Response Element (PPRE) (AID 2282958). The note with it: HepG2 PPRE cis-element reporter, Attagene transcription factor profiling; actives raise or lower the signal. In short, it runs like this: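 HepG2 cells are transiently transfected with multiplexed cis-promoter reporter units to report endogenous PPAR activity. After 24 h dosing, reporter mRNA is read by RT-PCR and capillary electrophoresis. Fitting is bidirectional against DMSO.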

Experiment [5] can be described thus: ATG_RORE_CIS: Attagene CIS-FACTORIAL HepG2 Assay for human RAR-related Orphan Receptor Element (RORE) (AID 2282959). The note with it: HepG2 Attagene cis-factorial RORE reporter, mRNA; actives raise or lower the signal. The method, boiled down: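 HepG2 cells carrying transiently transfected cis-regulated reporter units; RORE-driven reporter mRNA quantified 24 h post-dosing by RT-PCR, 6-FAM primer extension, HpaI digestion and capillary electrophoresis. Bidirectional fit versus DMSO.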

The nature of experiment [6]: ATG_Sox_CIS: Attagene CIS-FACTORIAL HepG2 Assay for human SRY-box transcription factor (SOX) (AID 2282960). The conditions noted are these: HepG2 Attagene cis-factorial SOX reporter, mRNA; actives raise or lower the signal. In short, it runs like this: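 HepG2 cells transiently transfected with multiple cis-regulated reporter units, then dosed for 24 h. Reporter mRNA quantified by RT-PCR, fluorescent labelling, HpaI digestion and capillary electrophoresis; bidirectional fit versus DMSO.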

For experiment [7], the target named is Transcription factor Sp1 (Homo sapiens) (UniProt P08047). The experiment can be described thus: ATG_Sp1_CIS: Attagene CIS-FACTORIAL HepG2 Assay for human Specificity Protein 1 (Sp1) (AID 2282961). The note with it: HepG2 Sp1 cis-reporter transcription, actives raise or lower the signal. In short, it runs like this: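 HepG2 cells transiently transfected with multiplexed cis-regulated reporter constructs, chemical exposure 24 h. Reporter mRNA quantified by RT-PCR with capillary electrophoresis; bidirectional fit relative to DMSO.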
Sequence of Transcription factor Sp1 (Homo sapiens) (P08047 whole entry, looked up): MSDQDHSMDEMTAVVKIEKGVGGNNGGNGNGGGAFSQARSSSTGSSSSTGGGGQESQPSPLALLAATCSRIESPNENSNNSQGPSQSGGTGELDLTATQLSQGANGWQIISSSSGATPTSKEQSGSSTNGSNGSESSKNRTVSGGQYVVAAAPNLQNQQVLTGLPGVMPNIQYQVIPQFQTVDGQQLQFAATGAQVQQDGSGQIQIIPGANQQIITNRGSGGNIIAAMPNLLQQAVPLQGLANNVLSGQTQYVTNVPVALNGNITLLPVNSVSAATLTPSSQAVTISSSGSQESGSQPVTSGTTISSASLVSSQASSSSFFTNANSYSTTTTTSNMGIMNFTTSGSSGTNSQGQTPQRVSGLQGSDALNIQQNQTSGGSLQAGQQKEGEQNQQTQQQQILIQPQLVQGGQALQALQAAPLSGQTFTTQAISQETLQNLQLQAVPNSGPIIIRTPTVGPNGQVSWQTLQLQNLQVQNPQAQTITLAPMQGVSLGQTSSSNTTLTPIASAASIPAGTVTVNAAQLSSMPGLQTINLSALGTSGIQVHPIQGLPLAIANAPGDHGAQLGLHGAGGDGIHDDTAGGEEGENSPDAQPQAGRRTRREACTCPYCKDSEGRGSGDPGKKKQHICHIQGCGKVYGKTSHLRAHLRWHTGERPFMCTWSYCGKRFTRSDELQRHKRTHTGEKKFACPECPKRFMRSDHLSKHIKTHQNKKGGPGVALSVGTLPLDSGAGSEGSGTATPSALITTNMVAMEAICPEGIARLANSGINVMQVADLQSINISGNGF

Experiment [8] can be described thus: ATG_SREBP_CIS: Attagene CIS-FACTORIAL HepG2 Assay for human Sterol Regulatory Element Binding (SREBP) (AID 2282962). The conditions noted are these: HepG2 Attagene cis-factorial SREBP reporter, mRNA; actives raise or lower the signal. The method, boiled down:
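mRNA induction of transfected cis-promoter reporters in HepG2 cells, 24 h post-dose. Detection: RT-PCR with 6-FAM-labelled products, HpaI digest, capillary electrophoresis. DMSO served as negative control and baseline.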

The target of experiment [9] is Signal transducer and activator of transcription 3 (Homo sapiens) (UniProt P40763). Nature of the experiment: ATG_STAT3_CIS: Attagene CIS-FACTORIAL HepG2 Assay for human Signal Transducer and Activator of Transcription 3 (STAT3) (AID 2282963). The conditions noted are these: HepG2, Attagene cis-factorial STAT3 reporter transcription; actives raise or lower the signal. In short, it runs like this: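 HepG2 cells transiently transfected with multiple cis-element-driven reporter units report endogenous transcription factor activity. After 24 h compound exposure, reporter mRNA is measured by RT-PCR, 6-FAM labelling, HpaI digestion and capillary electrophoresis. Fitted bidirectionally versus DMSO.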
Sequence of Signal transducer and activator of transcription 3 (Homo sapiens) (P40763 whole entry, looked up): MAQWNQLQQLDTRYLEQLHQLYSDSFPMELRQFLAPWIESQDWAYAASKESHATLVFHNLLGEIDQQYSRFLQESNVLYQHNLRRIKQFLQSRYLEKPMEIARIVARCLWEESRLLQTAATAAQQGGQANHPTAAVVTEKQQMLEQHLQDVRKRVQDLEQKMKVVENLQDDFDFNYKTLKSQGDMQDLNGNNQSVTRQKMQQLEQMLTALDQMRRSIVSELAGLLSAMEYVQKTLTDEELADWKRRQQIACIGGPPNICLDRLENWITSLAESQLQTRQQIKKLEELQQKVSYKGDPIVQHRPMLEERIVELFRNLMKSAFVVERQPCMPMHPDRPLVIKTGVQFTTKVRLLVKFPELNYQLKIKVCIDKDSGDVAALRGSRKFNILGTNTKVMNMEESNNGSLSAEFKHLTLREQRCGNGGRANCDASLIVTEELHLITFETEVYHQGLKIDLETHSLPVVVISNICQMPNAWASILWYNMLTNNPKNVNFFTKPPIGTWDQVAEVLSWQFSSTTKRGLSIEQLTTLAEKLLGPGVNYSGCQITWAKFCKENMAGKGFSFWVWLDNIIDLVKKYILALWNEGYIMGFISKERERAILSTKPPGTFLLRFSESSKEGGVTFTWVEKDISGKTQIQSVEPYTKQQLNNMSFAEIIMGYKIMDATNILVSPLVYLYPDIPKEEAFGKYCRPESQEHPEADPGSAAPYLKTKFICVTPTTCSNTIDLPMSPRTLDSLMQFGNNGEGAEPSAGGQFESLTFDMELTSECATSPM

Experiment [10] is described as follows: ATG_TA_CIS: Attagene CIS-FACTORIAL HepG2 Assay for human TA Basal Promoter (AID 2282964). The note with it: HepG2 Attagene CIS-factorial TA basal promoter reporter; actives raise or lower the signal. In short, it runs like this: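 Fluorescence from labelled RT-PCR reporter fragments, separated by capillary electrophoresis, gives the signal. Cells: HepG2 transiently carrying multiple reporter units, 24 h chemical dosing. Gain or loss relative to DMSO.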

Experiment [11] is described as follows: ATG_TCF_b_cat_CIS: Attagene CIS-FACTORIAL HepG2 Assay for human T-Cell-Factor with beta-catenin (TCF/b-cat) (AID 2282965). The note with it: HepG2 TCF/beta-catenin cis-reporter transcription, actives raise or lower the signal. In short, it runs like this: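 HepG2, transient MRTU transfection, cis-element-driven reporters (endogenous TFs). 24 h compound exposure. Readout: reporter mRNA by RT-PCR + 6-FAM primer extension, HpaI digest, capillary electrophoresis. Gain/loss fit vs DMSO baseline.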

Experiment [12] can be described thus: ATG_TAL_CIS: Attagene CIS-FACTORIAL HepG2 Assay for human TAL Basal Promoter (AID 2282966).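 Also: background control endpoint measuring basal TAL promoter reporter mRNA not a specific factor.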 The conditions noted are these: HepG2 Attagene cis-factorial TAL promoter reporter; actives raise or lower the signal. In short, it runs like this:
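HepG2 cells transiently transfected with multiplexed cis-promoter reporter units, dosed 24 h. Reporter mRNA quantified by RT-PCR, 6-FAM labelling, HpaI digestion and capillary electrophoresis; TAL basal promoter serves as background control, fitted bidirectionally versus DMSO.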

A short description of experiment [13]: ATG_TGFb_CIS: Attagene CIS-FACTORIAL HepG2 Assay for human Transforming Growth Factor (TGF) (AID 2282967). The note with it: HepG2 Attagene CIS TGFb reporter, mRNA transcription; actives raise or lower the signal. In short, it runs like this:
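Bidirectional fitting relative to DMSO gave the endpoint. Underlying data: reporter mRNA from HepG2 cells carrying transiently transfected cis-regulated reporter constructs, harvested 24 h after dosing and analyzed by RT-PCR and capillary electrophoresis.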

The target of experiment [14] is Estrogen receptor (Homo sapiens) (UniProt P03372). Nature of the experiment: ATG_ERa_TRANS: Attagene TRANS-FACTORIAL HepG2 Assay for human Estrogen Receptor alpha (ERa) (AID 2282970; active = hit-call score of the fitted dose curve at least 0.9, where 1 is the maximum). The note with it: HepG2 Attagene TRANS ERa GAL4 reporter, mRNA. In short, it runs like this:
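HepG2 cells transiently transfected with multiplexed GAL4-UAS reporter units read out chimeric NR-Gal4 activity. After 24 h compound exposure, reporter mRNA was quantified by RT-PCR, 6-FAM labeling, HpaI digestion and capillary electrophoresis, relative to DMSO.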

Experiment [15] addresses Steroid hormone receptor ERR1 (Homo sapiens) (UniProt P11474). The experiment can be described thus: ATG_ERRa_TRANS: Attagene TRANS-FACTORIAL HepG2 Assay for human Estrogen-Related Receptor alpha (ERRa) (AID 2282971; active = hit-call score of the fitted dose curve at least 0.9, where 1 is the maximum). The conditions noted are these: HepG2 Attagene TRANS reporter, ERRa transactivation. In short, it runs like this:
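HepG2 cells transiently transfected with GAL4-UAS reporter units and chimeric NR-Gal4 constructs; after 24 hour compound incubation, reporter mRNA quantified by RT-PCR, fluorescent labelling and capillary electrophoresis, gain of signal versus DMSO.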

Experiment [16] has as its target X-box-binding protein 1 (Homo sapiens) (UniProt P17861). The experiment can be described thus: ATG_Xbp1_CIS: Attagene CIS-FACTORIAL HepG2 Assay for human X-box Binding Protein 1 (XBP1) (AID 2282972). The conditions noted are these: HepG2 XBP1 cis-element reporter, Attagene multiplex; actives raise or lower the signal. In short, it runs like this: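 Fluorescence-labelled cDNA fragments from reporter transcripts, separated by capillary electrophoresis, give the signal. Source: HepG2 cells transfected with promoter-driven reporter units, harvested 24 h post-dose. DMSO served as reference for bidirectional curve fitting.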

The nature of experiment [17]: ATG_M_19_TRANS: Attagene TRANS-FACTORIAL HepG2 Assay for M19 Transcription Factor (Internal Marker) (AID 2282974; active = hit-call score of the fitted dose curve at least 0.9, where 1 is the maximum). The conditions noted are these: HepG2 Attagene TRANS-FACTORIAL M19 internal marker reporter. In short, it runs like this: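 HepG2 transiently transfected with GAL4-UAS multiplex reporter constructs, exposed 24 h; reporter RNA quantified by RT-PCR, 6-FAM labeling, HpaI digestion and capillary electrophoresis; internal background marker fitted upward versus DMSO.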

The nature of experiment [18]: ATG_VDRE_CIS: Attagene CIS-FACTORIAL HepG2 Assay for human Vitamin D Receptor Element (VDRE) (AID 2282968). The note with it: HepG2 VDRE cis-reporter transcription, actives raise or lower the signal. In short, it runs like this:
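Transiently transfected HepG2 cells carrying cis-regulated reporter transcription units were exposed for 24 h. Reporter mRNA was measured by RT-PCR with fluorescent labelling and capillary electrophoresis, and fitted in both directions against DMSO.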

For experiment [19], the target named is Nuclear receptor subfamily 1 group I member 3 (Homo sapiens) (UniProt Q14994). The experiment can be described thus: ATG_CAR_TRANS: Attagene TRANS-FACTORIAL HepG2 Assay for human Constitutive Androstane Receptor (CAR) (AID 2282969; active = hit-call score of the fitted dose curve at least 0.9, where 1 is the maximum;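 also: activators raise reporter mRNA above DMSO so AC50 marks induction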). The conditions noted are these: HepG2 Attagene TRANS-FACTORIAL CAR reporter. In short, it runs like this: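 HepG2 cells transiently transfected with GAL4-UAS reporter units; TRANS format reads activity of exogenous chimeric NR-Gal4 protein. After 24 h dosing, reporter mRNA quantified by RT-PCR, 6-FAM labelling and capillary electrophoresis; gain of signal fitted against DMSO.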
Sequence of Nuclear receptor subfamily 1 group I member 3 (Homo sapiens) (Q14994 whole entry, looked up, the tested form may be a part): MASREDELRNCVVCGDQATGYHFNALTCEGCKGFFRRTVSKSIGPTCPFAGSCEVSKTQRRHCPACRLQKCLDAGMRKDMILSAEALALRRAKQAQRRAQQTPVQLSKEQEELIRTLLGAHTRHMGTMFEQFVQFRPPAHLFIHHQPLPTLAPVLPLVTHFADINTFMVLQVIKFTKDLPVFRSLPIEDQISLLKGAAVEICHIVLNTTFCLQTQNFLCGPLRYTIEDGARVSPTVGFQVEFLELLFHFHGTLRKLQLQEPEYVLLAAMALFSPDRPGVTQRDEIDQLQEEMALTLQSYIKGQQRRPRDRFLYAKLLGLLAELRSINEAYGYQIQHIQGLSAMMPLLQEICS

Results filed as inconclusive are left out. Calls of active or inactive are those of the source. The calls were made as follows, unless noted: active = hit-call score of the fitted dose curve at least 0.9, where 1 is the maximum; inactive = score below 0.9.

Sequence of Steroid hormone receptor ERR1 (Homo sapiens) (P11474 whole entry, looked up, the tested form may be a part): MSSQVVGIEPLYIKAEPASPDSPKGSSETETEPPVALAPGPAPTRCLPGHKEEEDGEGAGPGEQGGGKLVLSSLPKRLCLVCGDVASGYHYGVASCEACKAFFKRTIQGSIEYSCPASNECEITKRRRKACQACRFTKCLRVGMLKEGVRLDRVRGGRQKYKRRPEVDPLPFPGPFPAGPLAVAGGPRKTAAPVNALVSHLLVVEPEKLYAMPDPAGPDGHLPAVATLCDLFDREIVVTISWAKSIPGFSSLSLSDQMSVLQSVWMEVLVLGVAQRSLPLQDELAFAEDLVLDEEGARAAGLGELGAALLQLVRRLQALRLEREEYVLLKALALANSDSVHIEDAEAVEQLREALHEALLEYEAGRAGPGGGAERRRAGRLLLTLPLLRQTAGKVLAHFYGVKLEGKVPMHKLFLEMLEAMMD
Sequence of X-box-binding protein 1 (Homo sapiens) (P17861 whole entry, looked up, the tested form may be a part): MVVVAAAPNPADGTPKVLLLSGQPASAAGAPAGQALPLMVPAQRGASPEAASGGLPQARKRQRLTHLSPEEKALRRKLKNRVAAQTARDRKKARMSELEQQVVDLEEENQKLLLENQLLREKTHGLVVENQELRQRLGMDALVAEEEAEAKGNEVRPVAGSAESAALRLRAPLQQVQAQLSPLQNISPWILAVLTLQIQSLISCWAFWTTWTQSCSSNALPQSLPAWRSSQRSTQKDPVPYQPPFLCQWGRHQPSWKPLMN
Sequence of Paired box protein Pax-6 (Homo sapiens) (P26367 whole entry, looked up): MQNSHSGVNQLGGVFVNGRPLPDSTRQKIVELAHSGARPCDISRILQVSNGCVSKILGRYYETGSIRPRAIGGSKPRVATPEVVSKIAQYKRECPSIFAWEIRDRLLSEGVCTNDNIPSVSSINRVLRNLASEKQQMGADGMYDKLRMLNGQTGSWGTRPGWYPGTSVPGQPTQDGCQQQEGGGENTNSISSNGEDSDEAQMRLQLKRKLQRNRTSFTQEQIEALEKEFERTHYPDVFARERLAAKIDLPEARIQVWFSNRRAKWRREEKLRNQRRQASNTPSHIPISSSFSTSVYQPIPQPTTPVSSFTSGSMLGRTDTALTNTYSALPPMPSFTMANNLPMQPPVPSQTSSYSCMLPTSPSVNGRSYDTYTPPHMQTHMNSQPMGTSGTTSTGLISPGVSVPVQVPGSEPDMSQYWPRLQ
Sequence of Estrogen receptor (Homo sapiens) (P03372 whole entry, looked up, the tested form may be a part): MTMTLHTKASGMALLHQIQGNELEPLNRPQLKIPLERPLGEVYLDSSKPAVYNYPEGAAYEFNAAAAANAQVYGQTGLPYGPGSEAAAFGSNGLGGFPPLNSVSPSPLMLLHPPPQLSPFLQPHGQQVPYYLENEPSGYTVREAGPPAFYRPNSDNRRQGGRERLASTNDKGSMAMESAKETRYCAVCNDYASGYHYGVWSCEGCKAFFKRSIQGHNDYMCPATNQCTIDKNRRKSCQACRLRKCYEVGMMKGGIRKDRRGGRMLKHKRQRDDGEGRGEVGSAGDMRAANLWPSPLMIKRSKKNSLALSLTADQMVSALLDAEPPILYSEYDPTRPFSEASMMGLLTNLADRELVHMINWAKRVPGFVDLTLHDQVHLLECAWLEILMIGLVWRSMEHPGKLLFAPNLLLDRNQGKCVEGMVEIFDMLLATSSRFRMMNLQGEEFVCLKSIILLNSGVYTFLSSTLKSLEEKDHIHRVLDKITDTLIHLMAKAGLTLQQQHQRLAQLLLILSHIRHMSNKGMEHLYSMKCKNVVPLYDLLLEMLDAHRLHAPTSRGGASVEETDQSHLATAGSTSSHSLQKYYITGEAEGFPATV

In the case of `COCC(=O)N(c1c(C)cccc1C)C(C)C(=O)OC` (stereo not drawn), the result in experiment [1], in [2], in [4], in experiment [5], in experiment [6] and in experiment [7] was inactive. Besides, the compound was classed as inactive in experiment [8], in experiment [9], in [10], in experiment [11], in experiment [12] and in experiment [13]. In addition, the outcome in [14], in experiment [15], in experiment [16] and in [17] was inactive. Further, the AC50 (commonly the concentration at which the activity in the assay is half-maximal) in experiment [3] is 9.28 µM (active).
Consider `CCOc1nc(C(Cl)(Cl)Cl)ns1`, for which the result in experiment [1], in [2], in experiment [4], in [6], in [7] and in experiment [8] was inactive. Moreover, the call in experiment [9], in experiment [10], in experiment [11], in experiment [12], in experiment [13] and in [14] was inactive. Further, the call in experiment [15], in experiment [16] and in experiment [17] was inactive. Moreover, the AC50 in experiment [3] is 33.5 µM (active); in experiment [5], 70.3 µM (active).
On to `CCOc1cc(C(C)(C)C)ccc1C1COC(c2c(F)cccc2F)=N1` (stereo not drawn), for which the result in experiment [1], in experiment [2], in [4], in experiment [5], in experiment [6] and in experiment [7] was inactive. Further, the compound was called inactive in [8], in experiment [9], in experiment [10], in experiment [11], in [12] and in experiment [13]. The compound was classed as inactive in experiment [19], in experiment [14], in [15], in experiment [16] and in [17]. Besides, the AC50 in experiment [3] is 0.593 µM (active); in experiment [18], 1.36 µM (active).
